Data on five compounds can be found in PubChem BioAssay (NCATS).

The structures appear in SMILES notation. Unmarked numbers belong to inactive results. Results filed as inconclusive are left out. Activity calls are given as the source filed them. Unless noted, the call rests on the fitted dose curve; in most records, active means well fitted curve in the direction sought with a large enough effect; inconclusive means small, poorly fitted or top-dose-only effect, or another doubt; inactive means no such curve, though single readings can be large; an effect the other way counts as inactive or inconclusive.

Assay [1] in a line: Cell Viability - Jurkat (AID 426;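 active means dose-dependent loss of cell ATP signal giving a full or clear fitted curve, ranked by lower potency value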;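 further: potency means the concentration at half of the fitted maximal effect; cells exposed to compound for 40 hours at 37 °C before ATP read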). The note with it: qHTS. The method, boiled down:
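Cytotoxicity taken as drop in cellular ATP (CellTiter-Glo luminescence, 20 min room temperature) after 40 hr, 37C treatment of 5000 Jurkat Clone E6-1 cells per well; concentration-response fitted with Hill equation for AC50.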
A general note: In qHTS, concentration-response curves come from the screen itself.

The nature of assay [2]: Cell Viability - HUV-EC-C (AID 542).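 Further: cells exposed to compound for 40 hours; nearly all actives have a fitted effect of over 35% in size.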 Further: potency means the concentration at half of the fitted maximal effect. The note with it: HUV-EC-C endothelial cell viability, qHTS; series mostly up to 92.2 µM. The method in brief:
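CellTiter-Glo luminescence measured ATP loss in HUV-EC-C cells (1000/well) after 40 hr compound exposure at 37 °C, in complete culture medium. Concentration-response data were Hill-fitted to give AC50.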

The nature of assay [3]: Cell Viability - H-4-II-E (AID 543).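 Further: cells exposed to compound for 40 hours; nearly all actives have a fitted effect of over 35% in size.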 Further: potency means the concentration at half of the fitted maximal effect. The conditions noted are these: H-4-II-E rat hepatoma viability; series mostly up to 92.2 µM. The method in brief:
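CellTiter-Glo luminescence (intracellular ATP) measured after 40 h compound exposure at 37 °C in H-4-II-E rat hepatoma cells seeded at 1500/well. Values are AC50s fitted with the standard Hill equation.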

The nature of assay [4]: Cell Viability - SH-SY5Y (AID 544).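 Further: cells exposed to compound for 40 hours; nearly all actives have a fitted effect of over 55% in size.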 Further: potency means the concentration at half of the fitted maximal effect. The conditions noted are these: SH-SY5Y neuroblastoma cell viability; viability change, negative = cytotoxic: at 92.2 µM (top of the series). The method in brief:
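Cytotoxicity measured via ATP-dependent luciferase luminescence (CellTiter-Glo) following 40 h, 37 °C exposure of 1500 SH-SY5Y cells per well. Concentration-response data were fitted with the standard Hill equation to give AC50.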

Assay [5] is described as follows: Cellular Toxicity (caspase-3) BJ (AID 658).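 Further: 0% = DMSO basal and 100% = 10 µM staurosporine.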 The note with it: BJ fibroblasts, luminescence, normalized: DMSO 0%, staurosporine 100%; series mostly up to 91.7 µM. The method in brief:
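Caspase-Glo 3/7 luminescence, read 1 hr after reagent at room temperature, in normal BJ fibroblasts exposed 16 hours at 37 °C. AC50 values from Hill-equation concentration-response, scaled between DMSO basal and 10 uM staurosporine as 100%.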

The nature of assay [6]: Cellular Toxicity (caspase-3) Mesangial (AID 660).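 Further: combined caspase 3 and 7 activity read by Caspase-Glo luminescence; cells exposed to compound for 16 h before the caspase read.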 The conditions noted are these: mesangial cells; Potency: caspase-3 activation; series mostly up to 91.7 µM. The method, boiled down: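 Caspase 3/7 activation measured by Caspase-Glo 3/7 luminescence (20 min, room temperature) following 16 h exposure of mesangial cells (1000/well); AC50 from Hill-equation fit, normalized to DMSO and 100 uM tamoxifen.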

Assay [7] is described as follows: Cellular Toxicity (caspase-3) Hek293 (AID 664).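 Further: cells exposed to compound for 16 h at 37 °C before readout.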 The note with it: HEK293 caspase-3 activation, DMSO = 0%, 100 µM tamoxifen = 100%; at 92.2 µM (top of the series). The method, boiled down: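 Concentration-response qHTS: caspase 3/7 activation measured by luminescent aminoluciferin substrate cleavage after 16 h compound exposure of Hek 293 cells. AC50 from Hill equation, with DMSO as basal and 100 uM tamoxifen as 100%.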

Assay [8] in a line: Cell Viability - LYMP2-001 (AID 921). Further: nearly all actives have a fitted effect of over 70% in size. Further: potency means the concentration at half of the fitted maximal effect. The note with it: LYMP2-001 lymphoblastoid cell viability; series mostly up to 92.2 µM. The method, boiled down: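 qHTS, 1536-well; lymphoblastoid cells, 24 hr compound, 37 C; ATP by CellTiter-Glo, 30 min RT; luminescence; Hill-fit AC50.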
Assay [9] can be described thus: Cell Viability - LYMP1-002 - Assay at 16 hr (AID 948). Further: potency means the concentration at half of the fitted maximal effect. The conditions noted are these: LYMP1-002 lymphoblastoid cell viability; series mostly up to 92.2 µM. The method in brief:
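Acute cytotoxicity is scored as a concentration-dependent fall in intracellular ATP in a human lymphoblastoid line (LYMP1-002) after 16 hr compound exposure at 37 C, measured by luciferase luminescence.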

A short description of assay [10]: Cell Viability - LYMP1-003 - Assay at 24 hr (AID 963). Further: potency means the concentration at half of the fitted maximal effect.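 On viability change, negative = cytotoxic: plate controls were DMSO only for no effect and tetraoctylammonium bromide positive control for full effect.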 The note with it: LYMP1-003 lymphoblastoid cell viability; series mostly up to 92.2 µM. The method, boiled down: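 Concentration-response qHTS: ATP loss measured by CellTiter-Glo luminescence after 24 h compound exposure at 37 C. Cells were LYMP1-003 human lymphoblastoid, 2500 per well. AC50 derived via standard Hill equation modeling.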

Assay [11] can be described thus: Cell Viability - LYMP1-003 - Assay at 40 hr (AID 964). Further: nearly all actives have a fitted effect of over 60% in size. Further: potency means the concentration at half of the fitted maximal effect. The note with it: LYMP1-003 lymphoblastoid viability; series mostly up to 92.2 µM. The method in brief: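 Viability is taken as cellular ATP, read by CellTiter-Glo luminescence after 40 h of compound exposure at 37 C. Cells: human lymphoblastoid line LYMP1-003 at 2500/well; AC50 values derived by Hill-equation fitting of concentration-response data.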

The nature of assay [12]: Cell Viability - LYMP2-003 (AID 965).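 Further: cells exposed to compounds for 24 h before reading; nearly all actives have a fitted effect of over 50% in size.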 Further: potency means the concentration at half of the fitted maximal effect. The conditions noted are these: LYMP2-003 lymphoblastoid cell viability; series mostly up to 92.2 µM. The method, boiled down: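 Acute cytotoxicity is scored as a concentration-dependent drop in intracellular ATP, measured by luciferase luminescence in human lymphoblastoid cells treated for 24 hours at 37 C. AC50 values derive from Hill-equation modelling.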

Assay [13] is described as follows: Cell Viability - LYMP2-005 (AID 967). Further: potency means the concentration at half of the fitted maximal effect. The note with it: LYMP2-005 lymphoblastoid cell viability; series mostly up to 92.2 µM. The method in brief: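 qHTS viability screen in LYMP2-005 cells: 24 h at 37 C with compound, ATP luminescence via CellTiter-Glo, AC50 from Hill curves.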
Assay [14] is described as follows: Cell Viability - LYMP2-011 (AID 969). Further: nearly all actives have a fitted effect of over 60% in size. Further: potency means the concentration at half of the fitted maximal effect.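 On viability change, negative = cytotoxic: 0% = DMSO only and full inhibition = 92 µM tetraoctylammonium bromide.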 The conditions noted are these: LYMP2-011 lymphoblastoid cells viability; series mostly up to 92.2 µM. The method, boiled down: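 Cytotoxicity qHTS with ATP content as read-out: lymphoblastoid cells (2500/well) exposed to compound for 24 h at 37 C, then luciferase luminescence measured. Concentration-response data fitted with the standard Hill equation to give AC50.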

Assay [15] is described as follows: Cell Viability - LYMP2-015 (AID 971). Further: nearly all actives have a fitted effect of over 55% in size. Further: potency means the concentration at half of the fitted maximal effect. The note with it: LYMP2-015 lymphoblastoid cell viability; series mostly up to 92.2 µM. The method, boiled down: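 Cytotoxicity readout: decrease in intracellular ATP (CellTiter-Glo luminescence) in 2500 LYMP2-015 lymphoblastoid cells/well after 24 h compound exposure at 37 C. Concentration-response data fitted with the standard Hill equation to give AC50.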

Assay [16] in a line: Cell Viability - LYMP2-019 (AID 973). Further: nearly all actives have a fitted effect of over 55% in size. Further: potency means the concentration at half of the fitted maximal effect. The conditions noted are these: LYMP2-019 lymphoblastoid cell line viability; series mostly up to 92.2 µM. The method in brief: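 AC50 values come from Hill-equation fits of luminescent intracellular ATP (CellTiter-Glo, 30 min, room temperature) following 24 h compound exposure at 37 C. Cells: LYMP2-019 lymphoblastoid line, 2500 per well, in complete culture medium.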

Assay [17] in a line: Cell Viability - LYMP2-023 (AID 975). Further: nearly all actives have a fitted effect of over 55% in size. Further: potency means the concentration at half of the fitted maximal effect. The conditions noted are these: LYMP2-023 lymphoblastoid cell viability; series mostly up to 92.2 µM. The method, boiled down: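 Intracellular ATP, read by CellTiter-Glo luminescence, reports viability after 24 hr compound exposure at 37 C. 2500 lymphoblastoid cells/well (LYMP2-023) seeded 5 hr beforehand; Hill fits give AC50; positive control tetraoctylammonium bromide.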

Assay [18] is described as follows: Cell Viability - LYMP2-016 (AID 984). Further: nearly all actives have a fitted effect of over 55% in size. Further: potency means the concentration at half of the fitted maximal effect. The note with it: LYMP2-016 lymphoblastoid cell viability, qHTS; series mostly up to 92.2 µM. The method in brief: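 Acute toxicity in a Coriell human lymphoblastoid line is scored as loss of intracellular ATP over 24 h of treatment in complete medium. CellTiter-Glo signal is fitted across concentrations with the Hill equation to give AC50.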

A short description of assay [19]: Cell Viability - LYMP2-018 (AID 985). Further: nearly all actives have a fitted effect of over 50% in size. Further: potency means the concentration at half of the fitted maximal effect. The conditions noted are these: LYMP2-018 lymphoblastoid cells, viability (qHTS); series mostly up to 92.2 µM. The method, boiled down: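 Viability read as CellTiter-Glo luminescence (cellular ATP) after 24 hr compound exposure at 37 C of 2500 LYMP2-018 lymphoblastoid cells/well, pre-plated 5 hr. Hill-equation modelling gave AC50.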

Assay [20] is described as follows: qHTS assay for cell viability of the p53RE-bla HCT-116 cell line (AID 743292). Further: nearly all actives have a fitted effect of over 55% in size. Further: potency means the concentration at half of the fitted maximal effect. The conditions noted are these: p53RE-bla HCT-116 viability, ATP luminescence, 16 h; series mostly up to 95 µM. The method in brief: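 CellSensor p53RE-bla HCT-116 cells, 4,000/well, preincubated 5 h at 37 C, then exposed to compounds in DMSO for 16 h at 37 C. Viability read as CellTiter-Glo luminescence (intracellular ATP) after 30 min at room temperature.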

With `N#CSCSC#N`, the Potency is 3.31 µM (active) in assay [1]; 25.1 µM (active) in assay [2]; 10 µM (active) in assay [3]; 1 µM (active) in [4]; 5.01 µM (active) in [8]; 31.6 µM (active) in assay [9]. The Potency in [10] is 25.1 µM (active); in [11], 39.8 µM (active); in [12] it was 10 µM (active); in assay [13] it was 5.01 µM (active); in assay [14], 6.31 µM (active); in assay [15], 5.01 µM (active). Besides, the Potency in assay [16] was 5.01 µM (active); in assay [17] it was 6.31 µM (active); in assay [18], 7.94 µM (active); in [19], 7.94 µM (active); in assay [20] it was 50.1 µM (active). Moreover, the outcome in [5] was inactive. In [6], the Potency entry was “inactive”. The caspase-3 activation in assay [7] is -10.2%.

`O=C(CCl)c1ccccc1`: the Potency is 9.5 µM (active) in assay [1]; 15.8 µM (active) in assay [3]; 7.94 µM (active) in assay [4]; 7.94 µM (active) in [8]; 79.4 µM (active) in assay [9]; 10 µM (active) in [12]. The Potency is 10 µM (active) in assay [13]; 12.6 µM (active) in assay [14]; 7.94 µM (active) in assay [15]; 10 µM (active) in [16]; 12.6 µM (active) in assay [17]; 10 µM (active) in assay [18]. For the same compound, the Potency in assay [19] was 10 µM (active). Besides, the compound was called inactive in [5]. Besides, the Potency result in [6], in assay [10] and in [20] was “inactive” throughout. Further, the caspase-3 activation in assay [7] is -9.68%.

On to `Oc1c(Br)c(Br)c(Br)c(Br)c1Br`, for which the values for the Potency in [1] and in assay [3] were 39.1 µM (active) and 50.1 µM (active), respectively. Further, the Potency entry in assay [2], in assay [6], in [8], in [9], in assay [10] and in assay [11] was “inactive” each time. Besides, the Potency entry in assay [12], in [13], in assay [14], in assay [15], in assay [16] and in assay [17] was “inactive” throughout. The Potency result in [18], in assay [19] and in [20] was “inactive” throughout. Also, the call in [5] was inactive.

On to `CCCCCCCCn1sccc1=O`, for which the Potency in [1] was 7.52 µM (active); in assay [2] it was 25.1 µM (active); in [3], 12.6 µM (active); in [4], 3.98 µM (active); in assay [8] it was 2 µM (active); in [9], 15.8 µM (active). In addition, the Potency in assay [10] was 25.1 µM (active); in assay [11], 25.1 µM (active); in assay [12] it was 6.31 µM (active); in assay [13], 3.98 µM (active); in [14] it was 6.31 µM (active); in [15], 3.16 µM (active). Besides, the Potency in assay [16] is 3.98 µM (active); in [17] it was 6.31 µM (active); in [18], 6.31 µM (active); in [19], 5.01 µM (active). Besides, the compound was classed as inactive in [5]. For the same compound, the caspase-3 activation in assay [7] was -9.61%. In [20], the Potency result was “inactive”.

As to `N#CC(Cl)Cl`, the Potency in [1] is 6.52 µM (active); in [8], 10 µM (active); in assay [14], 20 µM (active); in [15] it was 12.6 µM (active); in [16], 15.8 µM (active); in assay [17], 25.1 µM (active). The Potency in assay [18] was 25.1 µM (active); in assay [19] it was 12.6 µM (active); in [20], 44.7 µM (active). The Potency result in [2], in assay [3], in [4], in assay [6], in assay [9] and in [10] was “inactive” throughout. Besides, the Potency result in assay [11], in assay [12] and in assay [13] was “inactive” each time. The caspase-3 activation in assay [7] is 72.2% (active).
